{"source": "PubChem BioAssay AID1851", "about": "(National Center for Advancing Translational Sciences (NCATS), 2009)", "note": "Values joined by “and” are separate entries in the source; they are usually repeats but may differ in a detail not shown here. Equal values may be shown once. Out of some 16,000 compounds screened, about 2,600 (16%) were called active. Not shown: some 20% with an inconclusive outcome. Many of the other results were omitted from the sample, so actives are more common in it than they were. A number with no mark means an inactive call. Calls come from the whole dose curve; as a rule, active = well fitted curve in the direction sought with a large enough effect; inconclusive = small, poorly fitted or top-dose-only effect, or effect the other way; inactive = no such curve, though single readings can be large or run the other way. % is set by controls: 0 for no effect and ±100 for the full control effect."}
{"biological_target": "Cytochrome P450 2D6 (Homo sapiens) (UniProt P10635)", "sequence (P10635 whole entry, looked up)": "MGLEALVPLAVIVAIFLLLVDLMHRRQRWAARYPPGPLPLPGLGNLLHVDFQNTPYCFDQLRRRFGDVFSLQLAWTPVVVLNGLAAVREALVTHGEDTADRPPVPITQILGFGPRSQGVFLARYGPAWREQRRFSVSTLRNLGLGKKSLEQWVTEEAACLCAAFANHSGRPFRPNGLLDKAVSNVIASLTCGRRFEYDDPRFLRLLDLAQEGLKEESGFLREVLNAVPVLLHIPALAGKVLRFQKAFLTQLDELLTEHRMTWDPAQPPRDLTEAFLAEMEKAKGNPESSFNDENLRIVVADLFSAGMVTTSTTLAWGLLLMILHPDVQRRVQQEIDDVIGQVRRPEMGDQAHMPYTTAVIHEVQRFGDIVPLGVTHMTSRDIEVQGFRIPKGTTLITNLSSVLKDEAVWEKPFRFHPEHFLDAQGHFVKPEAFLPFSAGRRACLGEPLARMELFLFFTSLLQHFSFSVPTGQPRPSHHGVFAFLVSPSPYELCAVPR", "assay": "Cytochrome panel assay with activity outcomes", "settings": "recombinant CYP, pro-luciferin dealkylation, luminescence, p450-cyp2d6; series mostly up to 57.1 µM; activity, negative = inhibition: at the top concentration"}
{"smiles": "Oc1ccc2c3c1O[C@@H]1c4[nH]c5c(c4C[C@@]4(O)[C@@H](C2)N(CC2CC2)CC[C@]314)C[C@]1(O)[C@@H]2Cc3ccc(O)c4c3[C@@]1(CCN2CC1CC1)[C@H]5O4", "activity, negative = inhibition": "-4.66%"}
{"smiles": "NS(=O)(=O)C[C-]1C=C[CH]([Sb-]([Cl])([Cl])([Cl])([Cl])[Cl])C=C1.c1ccncc1", "note": "(stereo unspecified)", "activity, negative = inhibition": "7.69% [at 11.4 µM]"}
{"smiles": "COc1cc2c(cc1OC)[C@@H]1C(=O)c3ccc4c(c3O[C@@H]1CO2)C=CC(C)(C)O4", "AC50": "0.0631 µM (active)"}
{"smiles": "C[C@@H]1[C@@H]2Cc3ccc(O)cc3[C@@]1(C)CCN2CC1CC1", "AC50": "31.6 µM (active)"}
{"smiles": "C[N+](C)(C)[C@H](Cc1c[nH]c(=S)[nH]1)C(=O)O", "activity, negative = inhibition": "-8.35% [at 11.4 µM]"}
{"smiles": "CC[C@]1(C2=NCCN2)Cc2ccccc2O1", "AC50": "12.6 µM (active)"}
{"smiles": "CC(C)C[C@H](NP(=O)(O)O[C@@H]1O[C@@H](C)[C@@H](O)[C@@H](O)[C@H]1O)C(=O)N[C@@H](Cc1c[nH]c2ccccc12)C(=O)O", "activity, negative = inhibition": "-2.19%"}
{"smiles": "Cc1ncsc1CCCl", "AC50": "12.6 µM (active)"}
{"smiles": "N[C@@H](Cn1ccc(=O)n(Cc2ccc(C(=O)O)cc2)c1=O)C(=O)O", "activity, negative = inhibition": "9.46%"}
{"smiles": "C[C@@H](COc1ccccc1)N(CCCl)Cc1ccccc1", "AC50": "1.58 µM (active)"}
{"smiles": "CN1CCc2cc(O)cc3c2[C@H]1Cc1ccc(O)c(O)c1-3", "activity, negative = inhibition": "-16%"}
{"smiles": "CC(C)[N+](C)(CCOC(=O)C1c2ccccc2Oc2ccccc21)C(C)C", "AC50": "31.6 µM (active) and 1.26 µM (active)"}
{"smiles": "N#C/C(=C\\c1ccc(O)c(O)c1)C(N)=S", "activity, negative = inhibition": "-10.4%"}
{"smiles": "C[C@@H]1O[C@H](O[C@@H]2CC[C@@]3(C=O)[C@H]4CC[C@@]5(C)[C@@H](C6=CC(=O)OC6)CC[C@@]5(O)[C@@H]4CC[C@]3(O)C2)C[C@H](O)[C@@H]1O", "activity, negative = inhibition": "5.25% [at 25.6 µM]"}
{"smiles": "CCCCCCC[n+]1ccc(-c2cc[n+](CCCCCCC)cc2)cc1", "AC50": "7.94 µM (active)"}
{"smiles": "Cc1c([C@@H](C)[C@H]2NC[C@H](C)C[C@@H]2O)ccc2c1C[C@@H]1[C@H]2CC=C2C[C@@H](O)CC[C@@]21C", "activity, negative = inhibition": "9.78% [at 11.4 µM]"}
{"smiles": "O=C(COc1ccc2ccccc2c1)N1CCN(CC2CC3C=CC2C3)CC1", "note": "(stereo unspecified)", "AC50": "5.01 µM (active)"}
{"smiles": "CCOc1ccc(C2C(C#N)=C(N)Oc3c2c(=O)oc2ccccc32)cc1", "note": "(stereo unspecified)", "activity, negative = inhibition": "-8.83%"}
{"smiles": "CN1CCc2nc3sc(C(=O)NC(C)(C)C)c(N)c3cc2C1", "activity, negative = inhibition": "-24.5%"}
{"smiles": "O=C(O)[C@H]1CCN1", "activity, negative = inhibition": "-3.77%"}
{"smiles": "C=CCN1C[C@H](C)N([C@@H](c2ccccc2)c2ccc(C(=O)N(CC)CC)cc2)C[C@H]1C", "activity, negative = inhibition": "-15.7%"}
{"smiles": "CCN1C[C@]2(C)CC[C@H](OC)[C@@]34[C@@H]2[C@H](OC(C)=O)[C@]2(OCO[C@@]25C[C@@H](OC)[C@@H]2C[C@@]3(O)[C@H]5[C@@H]2OC)[C@H]14", "activity, negative = inhibition": "-2.5% [at 25.6 µM]"}
{"smiles": "Cc1nc2ccccc2cc1C[N+]12CN3CN(CN(C3)C1)C2", "activity, negative = inhibition": "-2.3% [at 11.4 µM]"}
{"smiles": "C[C@@]12CC[C@H]3[C@@H](CC[C@@H]4C[C@H]5S[C@H]5C[C@]43C)[C@H]1CC[C@H]2O", "activity, negative = inhibition": "-6.37% [at 25.6 µM]"}
{"smiles": "c1ccc2sc(C3(N4CCCCC4)CCCCC3)cc2c1", "AC50": "12.6 µM (active) and 3.16 µM (active)"}
{"smiles": "CCc1ccccc1NC(=O)NC1CC2CCC(C1)N2Cc1cccs1", "note": "(stereo unspecified)", "AC50": "6.31 µM (active)"}
{"smiles": "O=C(O)[C@@H]1[C@H](C(=O)O)[C@]2(Cl)C(Cl)=C(Cl)[C@@]1(Cl)C2(Cl)Cl", "activity, negative = inhibition": "-8.74% [at 11.4 µM]"}
{"smiles": "CC12CN3CC(C)(CN(C1)C31CCSCC1)C2=O", "activity, negative = inhibition": "-17.1%"}
{"smiles": "COc1ccc(CNC(=O)/C=C\\c2ccc3[nH]cc(CCN(C)C)c3c2)cc1", "activity, negative = inhibition": "-1.05%"}
{"smiles": "O=C(O)CS(=O)(=O)C(c1ccccc1)c1ccccc1", "activity, negative = inhibition": "8.36% [at 11.4 µM]"}
{"smiles": "Nc1nc(N)c(N=Nc2ccc([As](=O)(O)O)c(O)c2)c(N)n1", "activity, negative = inhibition": "12.7% [at 11.4 µM]"}
{"smiles": "CC(C)[C@H](CO)Nc1nc(Nc2cccc(Cl)c2)c2ncn(C(C)C)c2n1", "activity, negative = inhibition": "2.72%"}
{"smiles": "CC(C)(C)c1cc(C=C(C#N)C#N)cc(C(C)(C)C)c1O", "activity, negative = inhibition": "-11.6%"}
{"smiles": "CN1[C@@H](C[C@@H](O)c2ccccc2)CCC[C@@H]1C[C@H](O)c1ccccc1", "AC50": "0.631 µM (active)"}
{"smiles": "O=C(CCCN1CCC(n2c(=O)[nH]c3ccccc32)CC1)c1ccc(F)cc1", "AC50": "6.31 µM (active)"}
{"smiles": "CCN1C[C@]2(COC)CC[C@H](O)[C@@]34[C@@H]5C[C@H]6[C@@H](OC)[C@H]5[C@](O)(C[C@@H]6OC)[C@@](O)([C@@H](OC)[C@H]23)[C@@H]14", "activity, negative = inhibition": "11.1% [at 25.6 µM]"}
{"smiles": "O=C(CNS(=O)(=O)c1ccc(Br)s1)N1CCC2(CC1)OCCO2", "activity, negative = inhibition": "-8.62%"}
{"smiles": "COc1ccc(OC)c([C@H](O)[C@H](C)N)c1", "activity, negative = inhibition": "-12.7% [at 25.6 µM]"}
{"smiles": "CCCCc1nc2ccccc2c(=O)n1-c1ccc(Cl)cc1[N+](=O)[O-]", "activity, negative = inhibition": "8.42%"}
{"smiles": "CN1[C@@H]2CC[C@H]1CC(O[C@@H](c1ccccc1)c1ccc(Cl)cc1)C2", "note": "(stereo partly specified)", "AC50": "1.26 µM (active) and 1.58 µM (active)"}
{"smiles": "CCCn1c(C)c(C(=O)c2ccc3ccccc3c2)c2ccccc21", "activity, negative = inhibition": "-5.36%"}
{"smiles": "c1ccc(N2CCCC3(CCNCC3)C2)cc1", "AC50": "7.94 µM (active)"}
{"smiles": "C[C@@]12CC[C@H]3[C@@H](CC[C@@H]4C[C@H](O)CC[C@]43C)[C@H]1CC[C@H]2O", "activity, negative = inhibition": "6.56%"}
{"smiles": "O=C(O)C(=O)Cc1ccc2c(c1)OCO2", "activity, negative = inhibition": "-12.2% [at 11.4 µM]"}
{"smiles": "Clc1ccc(C2=CCC[C@H]3CC[C@@H]2N3)cn1", "activity, negative = inhibition": "-1.47%"}
{"smiles": "O=C(c1ccncc1)N1CCC2(CC1)CN(Cc1ccccc1)C2", "AC50": "6.31 µM (active)"}
{"smiles": "O=c1[nH]oc2c1CCNC2", "AC50": "inactive"}
{"smiles": "COc1ccc(NC(=O)N2CC[C@@]3(CCCN(C(=O)Oc4ccccc4)C3)C2)cc1", "AC50": "6.31 µM (active)"}
{"smiles": "Cc1ncc([N+](=O)[O-])n1CCN=[N+]=[N-]", "activity, negative = inhibition": "0.431% [at 11.4 µM]"}
{"smiles": "c1ccc(CCN2CCCCCC2)nc1", "activity, negative = inhibition": "-18.4% [at 11.4 µM]"}
{"smiles": "C=CCN1C(=O)NC(=O)/C(=C/c2cccn2C)C1=O", "activity, negative = inhibition": "26.3%"}
{"smiles": "C=CCN1C[C@H](C)N([C@H](c2ccc(C(=O)N(CC)CC)cc2)c2cccc(O)c2)C[C@H]1C", "activity, negative = inhibition": "-2.16%"}
{"smiles": "C[C@@]12CC[C@@H]3[C@H](CCC4=CC(=O)CC[C@]43C)[C@@H]1CC[C@@H]2C(=O)Cn1cnc2c(=S)nc[nH]c21", "activity, negative = inhibition": "7.22% [at 11.4 µM]"}
{"smiles": "CC(C)Oc1cccnc1N(C)C1CCN(Cc2ccccc2)CC1", "AC50": "7.94 µM (active)"}
{"smiles": "C[N+]1([O-])[C@@H]2CC[C@H]1CC(OC(=O)[C@@H](CO)c1ccccc1)C2", "note": "(stereo partly specified)", "activity, negative = inhibition": "9.36% [at 25.6 µM]"}
{"smiles": "c1ccc(N2CC[C@@]3(CCCNC3)C2)nc1", "activity, negative = inhibition": "-1.61%"}
